Compounds with a hit are over-represented: about 27% of the library has one in this group of screens.
Cav32 inh: Cav3.2 calcium influx blockers – cell-based, Fluo-4 calcium fluorescence, FDSS, MLSMR library, primary screen | AID 449739, 2010 | 4% of 100,000 active | Cav3.2-expressing cells; active compounds read low | B-score at 10 µM | Voltage-dependent T-type calcium channel subunit alpha-1H (Homo sapiens), O95180;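 active = single-dose well whose peak fluorescence ratio is a statistical outlier from its plate by either plate-standardised score or position-corrected B-score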
Target sequence (O95180 whole entry, looked up): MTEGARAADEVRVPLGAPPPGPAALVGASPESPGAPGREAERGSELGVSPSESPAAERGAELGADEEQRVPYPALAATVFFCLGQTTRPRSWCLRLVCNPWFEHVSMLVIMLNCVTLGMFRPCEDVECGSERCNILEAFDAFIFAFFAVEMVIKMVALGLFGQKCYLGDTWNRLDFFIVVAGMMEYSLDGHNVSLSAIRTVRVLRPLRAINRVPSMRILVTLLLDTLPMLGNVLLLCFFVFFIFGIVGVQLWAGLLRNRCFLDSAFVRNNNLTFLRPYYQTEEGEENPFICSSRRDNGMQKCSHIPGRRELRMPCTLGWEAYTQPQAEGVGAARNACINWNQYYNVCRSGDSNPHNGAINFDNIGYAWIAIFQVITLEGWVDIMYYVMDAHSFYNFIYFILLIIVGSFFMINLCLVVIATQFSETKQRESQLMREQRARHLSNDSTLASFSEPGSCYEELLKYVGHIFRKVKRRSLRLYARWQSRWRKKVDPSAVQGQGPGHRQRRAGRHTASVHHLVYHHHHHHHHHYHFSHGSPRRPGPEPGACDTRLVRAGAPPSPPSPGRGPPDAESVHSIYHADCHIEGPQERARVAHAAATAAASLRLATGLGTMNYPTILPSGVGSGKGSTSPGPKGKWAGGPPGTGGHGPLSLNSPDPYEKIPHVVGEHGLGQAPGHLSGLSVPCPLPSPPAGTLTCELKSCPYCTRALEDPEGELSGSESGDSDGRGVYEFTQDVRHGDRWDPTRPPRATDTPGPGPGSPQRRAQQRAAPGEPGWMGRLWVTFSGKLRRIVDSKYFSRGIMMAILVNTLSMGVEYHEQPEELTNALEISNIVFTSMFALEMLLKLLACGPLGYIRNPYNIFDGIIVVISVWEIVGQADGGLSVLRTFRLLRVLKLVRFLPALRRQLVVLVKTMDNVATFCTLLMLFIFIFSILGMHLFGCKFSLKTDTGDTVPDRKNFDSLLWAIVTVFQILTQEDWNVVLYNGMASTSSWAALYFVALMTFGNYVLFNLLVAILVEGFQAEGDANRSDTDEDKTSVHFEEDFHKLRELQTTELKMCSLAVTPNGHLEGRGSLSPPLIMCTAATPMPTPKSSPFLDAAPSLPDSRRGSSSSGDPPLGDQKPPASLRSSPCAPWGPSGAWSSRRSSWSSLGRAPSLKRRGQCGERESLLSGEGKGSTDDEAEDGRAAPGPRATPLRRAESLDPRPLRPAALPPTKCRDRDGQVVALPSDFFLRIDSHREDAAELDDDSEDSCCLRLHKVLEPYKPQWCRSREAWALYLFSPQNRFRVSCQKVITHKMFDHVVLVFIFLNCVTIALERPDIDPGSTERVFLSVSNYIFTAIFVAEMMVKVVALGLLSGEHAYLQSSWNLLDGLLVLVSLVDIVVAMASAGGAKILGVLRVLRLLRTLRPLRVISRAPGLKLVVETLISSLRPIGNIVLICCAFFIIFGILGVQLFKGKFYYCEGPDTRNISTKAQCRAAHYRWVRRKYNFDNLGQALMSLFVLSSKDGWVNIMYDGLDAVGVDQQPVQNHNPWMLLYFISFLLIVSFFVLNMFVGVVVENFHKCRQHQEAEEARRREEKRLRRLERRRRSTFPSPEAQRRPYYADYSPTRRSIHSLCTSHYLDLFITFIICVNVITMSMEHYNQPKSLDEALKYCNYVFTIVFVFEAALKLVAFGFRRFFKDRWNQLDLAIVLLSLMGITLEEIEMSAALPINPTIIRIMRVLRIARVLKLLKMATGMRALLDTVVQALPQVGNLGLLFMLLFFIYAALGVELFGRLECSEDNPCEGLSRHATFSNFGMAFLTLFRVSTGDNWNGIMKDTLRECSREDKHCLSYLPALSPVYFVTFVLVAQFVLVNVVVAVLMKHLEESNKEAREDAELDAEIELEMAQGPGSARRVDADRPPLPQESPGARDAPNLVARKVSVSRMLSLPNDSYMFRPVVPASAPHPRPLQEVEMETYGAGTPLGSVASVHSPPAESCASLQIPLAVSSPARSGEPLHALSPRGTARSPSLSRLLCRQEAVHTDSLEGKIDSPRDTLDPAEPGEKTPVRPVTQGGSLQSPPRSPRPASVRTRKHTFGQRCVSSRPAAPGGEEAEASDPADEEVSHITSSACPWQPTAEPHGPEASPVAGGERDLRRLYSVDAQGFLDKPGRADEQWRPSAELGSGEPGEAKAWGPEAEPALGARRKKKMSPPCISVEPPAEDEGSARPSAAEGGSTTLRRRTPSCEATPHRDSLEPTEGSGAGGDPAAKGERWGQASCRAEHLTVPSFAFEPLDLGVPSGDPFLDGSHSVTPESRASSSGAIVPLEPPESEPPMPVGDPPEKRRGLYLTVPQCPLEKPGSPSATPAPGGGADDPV
CYP2C19 inhib: blockers of cytochrome P450 2C19 activity – biochemical, luminescence, ADME assay, primary screen. CYP2C19 Supersomes, luciferin-H EGE luminescence, 30 min. inhibition, % at 5 µM. 21% of 96,000 active. AID 778, 2007;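 active = CYP2C19 inhibition above a set limit at 5 µM in the primary screen, cut at about 50% in these data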;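 also: plate controls were negative control wells for no effect and 2.5 mM tranylcypromine positive control for full effect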
CYP2C9 inhib: blockers of cytochrome P450 2C9 activity – biochemical, luminescence, ADME assay, primary screen; CYP2C9 Supersomes, luciferin-H conversion; inhibition, % at 5 µM; 20% of 96,000 active;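 active = blocking of liver enzyme CYP2C9 beyond about 50% at 5 µM, limit read from the data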
CYP2C19 activ: human CYP2C19 activators, primary screen, biochemical, luminescence; Cytochrome P450 2C19 (Homo sapiens), P33261; recombinant CYP2C19, luciferin-H EGE luminescence; active compounds read high; 0 = fully inhibited enzyme, 1 = untreated enzyme; activation factor at 5 µM; 96,000 tested, under 10 active;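 active = activation factor of at least 2 at 5 µM in the primary screen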;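 also: 0 = wells with 2.5 mM tranylcypromine and 1 = vehicle-only wells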
CYP2C9 activ: human CYP2C9 activators, primary screen, biochemical, luminescence; Cytochrome P450 2C9 (Homo sapiens), P11712; recombinant CYP2C9, luciferin-H conversion; active compounds read high; factor 1 = untreated enzyme, 0 = blocked; activation factor at 5 µM; 1.4% of 96,000 active;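 active = activation factor of 2 or more for CYP2C9 at a 5 µM dose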;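 also: 0 = sulfaphenazole-blocked wells and 1 = vehicle-only wells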
The depositor's hits bear a star; x = no result given.

SMILES | Cav32 inh | CYP2C19 inhib | CYP2C9 inhib | CYP2C19 activ | CYP2C9 activ
CS(=O)(=O)Nc1ccc(S(=O)(=O)N2CCOCC2)cc1 | 0.54 | 3 | 4 | 1 | 1
COc1ccc(CCn2c(C)cc3c(c2=O)C(c2ccc4c(c2)OCO4)C(C#N)=C(N)O3)cc1OC (stereo unspecified) | 1 | 44 | 44 | 0.6 | 0.6
COC(=O)C1C(O)=C(C=NCc2ccccc2)C(=O)CC1(C)C (stereo unspecified) | -0.29 | 16 | 12 | 0.8 | 0.9
O=C(O)c1ccccc1NS(=O)(=O)c1ccc2c3c(cccc13)C(=O)N2 | -0.28 | 21 | 97* | 0.8 | 0
COc1ccc(C2=NOC(C)(c3nnc(-c4ccncc4)o3)C2)cc1 (stereo unspecified) | 0.61 | x | x | x | x
O=C(Nc1nncs1)c1c(F)c(F)c(F)c(F)c1F | 2.3 | 17 | 4 | 0.8 | 1
COc1ccccc1-c1nnc(NC(C)=O)s1 | 1.1 | -7 | -110 | 1.1 | 2.1*
COc1ccc(C2=CC(c3ccc(Cl)cc3)n3cnnc3N2)cc1OC (stereo unspecified) | -1.6 | 25 | 40 | 0.7 | 0.6
Cc1ccc(S(=O)(=O)c2ccc(C)cc2)cc1 | -0.017 | 29 | -54 | 0.7 | 1.5
COC(=O)c1ccc(NC(=O)CSc2nnc(COc3ccc4c(c3)CCCC4)o2)cc1 | -0.045 | -12 | 3 | 1.1 | 1
CCn1c(SC(C)C(=O)NC2CCCc3ccccc32)nnc1-c1cccs1 (stereo unspecified) | -1.4 | 89* | 86* | 0.1 | 0.1
CCCn1c(N2CCN(CC(=O)c3c[nH]c4ccccc34)CC2)nc2c1c(=O)[nH]c(=O)n2C | 0.81 | 46 | 70* | 0.5 | 0.3
COc1ccc(CN2CC[C@H]3C=CC[C@@H](C(=O)Nc4ccc(Cl)c(C(F)(F)F)c4)[C@H]3C2=O)cc1OC | -2.7 | x | x | x | x
O=C(NCc1nc2ccccc2[nH]1)C1=C[C@@H](c2ccc(C(F)(F)F)cc2)C[C@@H](OCc2ccc(CO)cc2)O1 | -2.5 | x | x | x | x
CCOC(=O)C1C(=O)Nc2nc3ccccc3n2C1C(C)C (stereo unspecified) | -0.54 | 6 | 1 | 0.9 | 1
COC(=O)COc1ccc(S(=O)(=O)Nc2ccc(C(N)=O)cc2)cc1Cl | 0.73 | 15 | 42 | 0.9 | 0.6
CC1(C)Cc2c(C#N)c(SCC(=O)c3ccccc3)nc(N3CCOCC3)c2CS1 | -1.5 | 81* | 98* | 0.2 | 0
O=C1CC(SC(=Nc2ccccc2)Nc2ccccc2)C(=O)N1c1cccc2ccccc12 (stereo unspecified) | 0.0022 | 10 | 17 | 0.9 | 0.8
Cc1cccn2cc(CNC(=O)C3CCCCC3)nc12 | -0.47 | x | x | x | x
COc1cc(-c2nc(S(=O)(=O)c3ccc(C)cc3)c(N3CCOCC3)o2)cc(OC)c1OC | x | 33 | 51* | 0.7 | 0.5
Cc1cc(C(=O)CN2CC(C)OC(C)C2)c(C)n1-c1ccccc1 (stereo unspecified) | 0.22 | 4 | 8 | 1 | 0.9
COc1ccc(N(CC(=O)N2c3ccccc3CC2C)S(=O)(=O)c2c(C)nn(C)c2C)cc1 (stereo unspecified) | -0.37 | 80* | 77* | 0.2 | 0.2
COc1cc(S(=O)(=O)N2CCC(C(N)=O)CC2)c(C)cc1C | 0.3 | 69* | -200 | 0.3 | 3*
O=C(COc1ccccc1)NC(Cc1c[nH]c2ccccc12)C(=O)O (stereo unspecified) | 0.58 | 26 | 31 | 0.7 | 0.7
CC(C)n1nc(Cc2cccc3ccccc23)c(C#N)c1N | -0.55 | x | x | x | x
SMILES | Cav32 inh | CYP2C19 inhib | CYP2C9 inhib | CYP2C19 activ | CYP2C9 activ
Cc1ccc(N2CCN(C(=O)CCc3nc4ccccc4[nH]3)CC2)c(C)c1 | -4.8* | 84* | 72* | 0.2 | 0.3
Cc1c(Cl)cccc1NC(=O)CCC(=O)NNC(=O)c1ccccc1Cl | 1 | 19 | 4 | 0.8 | 1
CCOC(=O)C1CCCN(c2c(NCCc3ccc(S(N)(=O)=O)cc3)c(=O)c2=O)C1 (stereo unspecified) | 1.2 | -8 | 3 | 1.1 | 1
Cc1ccc(CSCCNC(=O)c2ccc(Cl)c(S(=O)(=O)N3CCOCC3)c2)cc1 | -7.4* | 62* | 81* | 0.4 | 0.2
CCOc1cc(Br)ccc1S(=O)(=O)NCc1ccccc1 | x | 71* | -45 | 0.3 | 1.5
O=C(NC1CC1)c1c[nH]c2ccc(S(=O)(=O)Nc3cccc(C(F)(F)F)c3)cc2c1=O | -5.6* | 15 | 54* | 0.8 | 0.5
Cc1sc(NC(=O)c2ccccc2)c(C(=O)NC(C)C)c1C | 0.37 | 5 | 53* | 0.9 | 0.5
Cc1ccc(C(=O)Nc2c(-c3cccs3)c(=O)c3ccccc3n2C)cc1 | 1.5 | 18 | 98* | 0.8 | 0
COc1cc(OC)cc(OCC(O)Cn2ccnc2C)c1 (stereo unspecified) | 0.65 | 44 | 38 | 0.6 | 0.6
O=C(c1ccc(C#Cc2ccccc2)o1)N1CCN(c2ccccn2)CC1 | -0.77 | 15 | 56* | 0.8 | 0.4
CCCC(=Nc1ccccc1)C1=C(O)C(C(=O)OC)C(C)(C)CC1=O (stereo unspecified) | -0.053 | 69* | 45 | 0.3 | 0.5
O=C1C(Nc2ccccc2)=C(N2CCCCC2)C(=O)c2ccccc21 | 0.6 | 68* | 50 | 0.3 | 0.5
O=C1C2C3c4ccccc4C(c4ccccc43)C2C(=O)N1Cc1cccnc1 (stereo unspecified) | 0.51 | 68* | 26 | 0.3 | 0.7
CCOc1ccc(NC(=O)NCCCn2c(C)nc3cc(C)c(C)cc32)cc1 | -0.7 | 35 | 81* | 0.6 | 0.2
CC(C)C(=O)Nc1nnc(CCc2nnc(NC(=O)C(C)C)s2)s1 | 1 | x | x | x | x
Cc1cc(-c2ccc3c(c2)COc2c4ccccc4nn2-3)on1 | 0.028 | x | x | x | x
COc1ccc(NC(=O)CSc2nnc(-c3ccccn3)n2N)c(OC)c1 | -0.26 | 22 | 48 | 0.8 | 0.5
CCc1ccc2nc(-c3cccc(C)c3)nc(SCC(=O)NCC3CCCO3)c2c1 (stereo unspecified) | -0.7 | 60* | 75* | 0.4 | 0.2
COc1ccc(/C=C/C(=O)NCC(=O)N/N=C/c2cc(Br)ccc2OCc2ccccc2)cc1 | -3.3 | -15 | 77* | 1.1 | 0.2
Cc1ccc(CC(=O)Nc2ccccc2N2CCOCC2)cc1C | -0.37 | 40 | 83* | 0.6 | 0.2
CCN(C(=O)CSc1nc2ccccc2n1CCc1ccccc1)C1CCS(=O)(=O)C1 (stereo unspecified) | 0.33 | 67* | -4 | 0.3 | 1
Cc1cccc(-n2nnc(C(=O)NCc3ccccn3)c2N)c1 | 0.25 | 1 | -24 | 1 | 1.2
CC(C(=O)NC(=O)NC1CCCCC1)N1CCN(c2ccccn2)CC1 (stereo unspecified) | 1.6 | 25 | 57* | 0.7 | 0.4
COC(=O)c1sc(S(=O)(=O)NCc2cccs2)c(C(=O)OC)c1C | -2.1 | 89* | 82* | 0.1 | 0.2
O=C(CSc1nnc2scc(-c3ccccc3)n12)Nc1ccc2c(c1)OCCO2 | -1.1 | 35 | 53* | 0.6 | 0.5
SMILES | Cav32 inh | CYP2C19 inhib | CYP2C9 inhib | CYP2C19 activ | CYP2C9 activ
COc1ccc(-n2c(Cc3cccs3)nnc2SCC(=O)Nc2ccc3c(c2)OCCO3)cc1 | -6.8* | 56* | 61* | 0.4 | 0.4
COc1ccccc1C1C(C(N)=O)=C(C)Nc2ncnn21 (stereo unspecified) | 1.2 | -22 | -38 | 1.2 | 1.4
Cc1ccccc1C(=O)NNC(=S)NC(=O)c1ccc(Cl)cc1Cl | -4* | 1 | 23 | 1 | 0.8
Cc1cc(Cl)c(S(=O)(=O)Nc2ccc3c(c2)OCO3)cc1OCC(N)=O | 0.15 | 90* | 62* | 0.1 | 0.4
CCCCN(C)S(=O)(=O)c1cc(Br)cc2c1N(C(=O)C1CC1)CC2 | -1.9 | 86* | 18 | 0.1 | 0.8
CCC1CCCCN1C(=O)CSc1nc2ccsc2c(=O)n1Cc1ccccc1 (stereo unspecified) | -4.9* | 50* | 70* | 0.5 | 0.3

Source: PubChem (several laboratories)
